Assay outcomes from PubChem BioAssay.
Hits are enriched below; roughly 1.8% of the tested compounds scored in any of these assays.
HEK293 tox = cytotoxicity counter-screen for GLP-1 receptor inverse agonists; AID 624418; Potency, µM (top dose mostly 38.3 µM), most hits filed as inhibitors; 0.13% of 410,000 active; HEK293 cAMP-luciferase reporter cells, luminescence, 24 h;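 note: loss of luciferase light is scored as toxicity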
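To flag toxic compounds, the library was rerun on cells for 24 hr at 37 deg C and 5% CO2. Viability-linked luminescence was captured 12 min after adding luciferase detection reagent.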
KAT2A inh = blocks human GCN5L2 histone acetyltransferase; 0.21% of 390,000 active; Potency, µM (series often up to 58.9 µM), actives largely listed as inhibitors; Q92830; GCN5L2 HAT assay, ThioGlo1 CoA-SH fluorescence
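Titration-based screen in which CoA formation is detected via maleimide probe ThioGlo1 (50uM) turning fluorescent on thiol reaction; substrates H3(1-25) 75uM and acetyl-CoA 70uM, GCN5L2 20nM, 20 min incubation at room temperature.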
GLP1R inv ag = inverse agonists of human GLP-1 receptor; HEK293 GLP-1R CRE-luciferase, luminescence, 24 h; GLP-1R form is constitutively active; Potency, µM (top dose mostly 38.3 µM), most hits filed as inhibitors; P43220; AID 624417; 1.6% of 410,000 active; note: nearly all actives have a fitted effect of over 55% in size
Target sequence (P43220 whole entry, looked up): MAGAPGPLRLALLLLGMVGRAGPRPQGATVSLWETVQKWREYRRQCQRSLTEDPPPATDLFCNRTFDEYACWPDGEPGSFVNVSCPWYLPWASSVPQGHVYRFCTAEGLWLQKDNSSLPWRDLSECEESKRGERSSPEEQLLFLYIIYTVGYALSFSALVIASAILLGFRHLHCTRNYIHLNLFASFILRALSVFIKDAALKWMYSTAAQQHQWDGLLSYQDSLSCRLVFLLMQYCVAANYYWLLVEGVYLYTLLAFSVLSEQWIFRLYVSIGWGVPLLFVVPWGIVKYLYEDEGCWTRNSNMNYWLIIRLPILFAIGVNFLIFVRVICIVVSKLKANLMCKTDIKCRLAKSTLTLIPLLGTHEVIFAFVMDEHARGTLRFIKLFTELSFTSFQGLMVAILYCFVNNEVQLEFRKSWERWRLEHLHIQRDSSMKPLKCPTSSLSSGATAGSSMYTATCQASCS
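Readout was luciferase luminescence, measured 12 min after detection reagent at room temperature. Beforehand, GLP-1R reporter HEK293 cells had sat 12 h, then received compounds for 24 hr at 37 deg C.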
PTHR1 agonist = PTHR1 (human) receptor agonism; Q03431; HEK293 GP2 PTHR1 cells, GloSensor cAMP luminescence, 1 h; Potency, µM (doses to about 115 µM), actives largely listed as activators; 0.075% of 410,000 active; AID 743266; note: nearly all actives have a fitted effect of over 55% in size
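HEK-293-derived GP2 cells expressing PTHR1 and a GloSensor cAMP reporter, 3,000/well, plated overnight, given luciferin plus IBMX (each 0.5 mM as added) for 1 h at 37 °C, then compound for 1 h at 37 °C. Luminescence was read after 15 min at room temperature.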
GLP1R ag = activates the human GLP-1 receptor | P43220 | HEK293 GLP-1R CRE-luciferase, luminescence, 4-6 h; cells express a hypersensitive GLP-1R form | Potency, µM (titrated, usually from 45.6 µM), actives largely listed as activators | 0.007% of 380,000 active | AID 624172
RGS4 inhibitor = human RGS4 inhibition | P49798 | Potency, µM (top dose mostly 114 µM), actives largely listed as inhibitors | AID 504845 | Transcreener GDP fluorescence polarization, RGS4-accelerated GTP hydrolysis | 0.039% of 390,000 active; note: nearly all actives have a fitted effect of over 75% in size
Target sequence (P49798 whole entry, looked up): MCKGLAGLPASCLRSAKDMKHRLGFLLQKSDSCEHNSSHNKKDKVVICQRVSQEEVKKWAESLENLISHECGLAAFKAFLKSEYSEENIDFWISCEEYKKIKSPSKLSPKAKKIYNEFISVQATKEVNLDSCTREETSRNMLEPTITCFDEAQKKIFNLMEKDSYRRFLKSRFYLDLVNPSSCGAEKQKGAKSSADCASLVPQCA
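MLSMR compounds (23 nl, pin-transferred) preincubated 10 min at room temperature with a 500nM (2x) first reagent, then RGS4 at 900nM (2x) plus Transcreener GDP mix added; fluorescence polarization (620/688 nm) read before and after 90 min at 30 °C.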
Hits are given with their value; n = inactive; u = inconclusive; x = not tested or not shown; [ ] = remark or other dose. Calls come from the whole dose curve; as a rule, active = well fitted curve in the direction sought with a large enough effect; inconclusive = small, poorly fitted or top-dose-only effect, or another doubt; inactive = no such curve, though single readings can be large; an effect the other way counts as inactive or inconclusive.

SMILES	HEK293 tox	KAT2A inh	GLP1R inv ag	PTHR1 agonist	GLP1R ag	RGS4 inhibitor
O=C(Cc1cccc2ccccc12)NCC(=O)N1CCN(Cc2cccc(C(F)(F)F)c2)CC1	n	n	10µM	n	n	n
COC(=O)C(C(=O)OC)c1cc2c(cc1CNS(=O)(=O)c1ccc(C)cc1)OCO2	n	x	n	n	x	x
CCCCCCCC/C=C\CCCCCCCC(=O)OC[C@@H](O)[C@H]1OC[C@H](O)[C@H]1O	x	x	x	x	n	x
c1ccc2cc(C3=NCCN3)ncc2c1	x	n	x	x	x	n
Cc1cccc(N2CCN(C(=O)C3CCCCC3)CC2)c1C	n	n	10µM	n	n	n
CC(C)NC(=NCc1ccc(Cl)cc1Cl)Nc1ccccc1	n	n	7.9µM	n	n	n
CCCCCCCCCCCCCCC(F)C(=O)O (stereo not given)	x	n	x	x	x	u
Cc1ccc(NC(=O)/C=C/c2ccco2)cc1S(=O)(=O)N1CCCCCC1	n	x	10µM	n	n	n
O=C(CP(=O)(c1ccccc1)c1ccccc1)Nn1cnnc1	n	n	n	n	n	n
O=C(CC1C(=O)N(c2ccccc2)C(=S)N1c1ccccc1)c1ccc(Br)cc1 (stereo not given)	n	n	11µM	n	n	n
O=[N+]([O-])c1cccc(NNS(=O)(=O)c2ccccc2F)c1	n	n	6.3µM	n	n	u
O=C(NC1CCCCC1)c1cccc(Cn2cc(Cl)cn2)c1	n	n	n	n	n	n
Cc1ccc(C2c3c(-c4ccccc4O)n[nH]c3C(=O)N2Cc2ccncc2)cc1 (stereo not given)	n	n	n	n	n	n
COc1ccc(/C=C/C(=O)Nc2ccc3nc4c(c(Nc5ccc(OC)c(OC)c5)c3c2)CCCC4)cc1	4.47µM	n	8.91µM	n	x	u
Cc1cc(C)cc(NC(=O)c2cc(S(=O)(=O)NCCC3=CCCCC3)ccc2F)c1	n	n	u	n	x	n
O=C(c1ccc(Cl)c(Cl)c1)N1CCC(=O)N(C(COCc2ccc(Cl)cc2)Cc2ccccc2)CC1 (stereo not given)	n	n	10µM	n	n	n
Cc1ccccc1NC(=O)c1ccc(F)c(S(=O)(=O)NCC2CCCO2)c1 (stereo not given)	n	n	n	n	n	n
CSCC[C@H](NC(=O)[C@H](CO)NC(=O)[C@H](Cc1ccc(O)cc1)NC(=O)[C@@H](N)CO)C(=O)N[C@@H](CCC(=O)O)C(=O)N[C@@H](Cc1cnc[nH]1)C(=O)N[C@@H](Cc1ccccc1)C(=O)N[C@@H](CCCNC(=N)N)C(=O)N[C@@H](Cc1c[nH]c2ccccc12)C(=O)NCC(=O)N[C@@H](CCCCN)C(=O)N1CCC[C@H]1C(=O)N[C@H](C(=O)NCC(=O)N[C@@H](CCCCN)C(=O)N[C@@H](CCCCN)C(=O)N[C@@H](CCCNC(=N)N)C(=O)N[C@@H](CCCNC(=N)N)C(=O)N1CCC[C@H]1C(=O)N[C@H](C(=O)N[C@@H](CCCCN)C(=O)N[C@H](C(=O)N[C@@H](Cc1ccc(O)cc1)C(=O)N1CCC[C@H]1C(=O)N[C@@H](CC(N)=O)C(=O)NCC(=O)N[C@@H](C)C(=O)N[C@@H](CCC(=O)O)C(=O)N[C@@H](CC(=O)O)C(=O)N[C@@H](CCC(=O)O)C(=O)N[C@@H](CO)C(=O)N[C@@H](C)C(=O)N[C@@H](CCC(=O)O)C(=O)N[C@@H](C)C(=O)N[C@@H](Cc1ccccc1)C(=O)N1CCC[C@H]1C(=O)N[C@@H](CC(C)C)C(=O)N[C@@H](CCC(=O)O)C(=O)N[C@@H](Cc1ccccc1)C(=O)O)C(C)C)C(C)C)C(C)C	x	n	x	x	x	x
CCOC(=O)c1c(-c2ccccc2)csc1NC(=S)NC	u	n	n	n	n	n[11.4 µM]
CCC(=O)N(CCC(c1ccccc1)c1ccc2c(c1)OCO2)Cc1ccc(OC(C)C)cc1 (stereo not given)	n	n	12.6µM	n	n	n
NS(=O)(=O)c1ccc(CCNCc2cc(Cl)ccc2OCc2ccccc2)cc1	u	n	u	n	n	n
CC(=O)Nc1ncc([N+](=O)[O-])s1	x	n	x	x	n	x
Cc1cc(NC(=O)c2c(-c3c(F)cccc3Cl)noc2C)no1	n	n	u	n	n	n
O=C(COc1ccc(/C=N/NC(=O)c2cc3ccccc3o2)cc1Cl)Nc1ccccc1	u	n	4.5µM	n	n	n
COc1ccc(NS(=O)(=O)c2cccc(C(=O)NCC(c3ccc(OC)cc3)N3CCCC3)c2)cc1 (stereo not given)	n	n	u	n	n	n
SMILES	HEK293 tox	KAT2A inh	GLP1R inv ag	PTHR1 agonist	GLP1R ag	RGS4 inhibitor
COc1ccc(Oc2ncc3nc(-c4cccs4)c(=O)n(CCC#N)c3n2)cc1	x	n	x	x	x	x
COc1cc(NC(=O)CNS(=O)(=O)c2cccs2)cc(OC)c1OC	n	n	n	n	n	n
Cc1ccc(C(=O)Nc2ncc([N+](=O)[O-])s2)cc1	n	n	1.12µM	n	n	n
NC(=O)c1ccc2nc(-c3ccc(Oc4ccc(Cl)cc4)cc3)[nH]c2c1	x	n	x	x	x	x
O=C(CNC(=O)c1ccc(F)cc1)c1ccc(Cl)cc1	n	n	u	n	n	n
O=C(/C=C/c1ccc(Cl)cc1)N1CCN(c2c(Cl)cccc2[N+](=O)[O-])CC1	n	n	u	n	n	n
Cc1cc(C(=O)COC(=O)Cc2n[nH]c(=O)c3ccccc23)c(C)n1-c1cccc(C(F)(F)F)c1	n	n	7.08µM	n	n	n
CCCCCCCCN1C(=O)[C@H](CC(=O)NCCCCc2ccccc2)C[C@@]2(C(=O)OCC)CCCC=C12	n	x	7.1µM	n	n	x
COc1cc(-c2nnn(CC(=O)Nc3ccc(OC(F)(F)F)cc3)n2)cc(OC)c1OC	u	n	u	n	x	n
Cc1ncoc1C(=O)NC1CCCc2c1cnn2-c1ccc(C(C)(C)C)cc1 (stereo not given)	n	n	5µM	n	n	n
c1ccc2c(c1)CCN(c1nc(CN3CCOCC3)nc3sc4c(c13)CCCC4)C2	n	n	8.91µM	n	n	n
Cc1ccc(Cn2c(C(C)Nc3nc(-c4ccc(F)cc4)cs3)nc3cc(C(F)(F)F)ccc32)cc1 (stereo not given)	n	x	10µM	n	n	n
Cc1cc(OCCCn2c(CCNC(=O)C3CCCCC3)nc3ccccc32)ccc1Cl	n	n	n	n	x	n
CCOc1ccc(N(C)S(=O)(=O)c2ccc(C)c(C(=O)N3CCN(Cc4ccc5c(c4)OCO5)CC3)c2)cc1	n	n	11µM	n	n	n
CCc1ccc(-c2cc(C)no2)cc1S(=O)(=O)N1CCN(c2ccccc2F)CC1	n	n	n	n	n	n
CC[N+](CC)(CC)CCOC(=O)C(C1CCCC1)C1CCCC1	x	x	x	x	n	x
Cc1ccc(N2C(=O)C(CN3CCCC3)C2c2ccccc2)cc1 (stereo not given)	n	n	10µM	n	n	n
O=C(CC(c1ccccc1)c1ccccc1O)NCc1ccco1 (stereo not given)	n	n	u	n	n	n
CCOc1ccc(CCNC(=O)c2cc3c(-c4ccccc4F)nn(C)c3s2)cc1OCC	n	n	u	n	x	n
O=C(NCC1(c2ccccc2)CCCC1)c1ccccc1Br	n	n	10µM	n	n	n
CCOc1ccc(C(=O)CCC(=O)Nc2ccc(C)c(S(=O)(=O)N3CCCCC3)c2)cc1	n	n	u	n	n	n
C=CCn1c(COc2ccccc2)nnc1SC(C)C(=O)N/N=C/c1cc(Cl)ccc1O (stereo not given)	n	n	8.9µM	n	n	n[11.4 µM]
Cc1cc(O)c(/C=N/Nc2ccc(F)cc2)c(=O)o1	u	n	1.8µM	n	n	n
